Assay outcomes as filed in PubChem.
Mac1 fbg inh: inhibitors of human CD11b/CD18 binding to fibrinogen; P05107+P11215; K562 CD11b/CD18 adhesion to fibrinogen, ATPlite luminescence; Mn2+ added to activate the integrin; inhibition, % at 10 µM; 93,000 tested, 0.54% active; AID 1497;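 active means primary inhibition of 50% or more at 10 µM, then 40% or more on retest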
MRP reversal: reverses drug resistance mediated by MRP; H69AR cells + 2 uM doxorubicin, CellTiter-Glo, 72 h; differential viability (reversal), % at 10 µM; 85,000 tested, 0.04% active;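 active means viability drop by adding the cancer drug above about 55%, with treated viability meeting a 40% cutoff, limit read from the data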;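 further: larger differential means the compound sensitizes cells more to doxorubicin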
Pyk2 oligo antag: antagonists of human Pyk2 oligomerization; z-score (the deposit names both 25 µM and 10 µM); Q293 cells, Pyk2 FERM NanoBiT luminescence; stronger effect = lower value; 99,000 tested, 0.83% active;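 active means Z-score of -3 or lower, scaled per plate to the spread of control and sample wells; inactive means z-score above -3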;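 further: negative z-score means lost luminescence so less FERM oligomerization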
MRP1 act: activates MRP-1 | 140,000 tested, 0.61% active | viability increase, % at 10 µM | H69AR cells + doxorubicin, viability rescue, CellTiter-Glo | AID 799;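 active means viability gain under doxorubicin at or above a set limit, the compound median plus 3 SD, cut at about 4.7% in these data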;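 further: MRP-1 overexpressing cells given doxorubicin 25 µM after compound pretreatment; 18-22 h compound pretreatment then 72 h with doxorubicin before readout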
Cav32 inh: blocks human Cav3.2 T-type calcium channel | O95180 | Cav3.2-expressing cells, Fluo-4 calcium fluorescence FDSS; stronger effect = lower value | B-score at 10 µM | 100,000 tested, 4% active | AID 449739;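 active means single-dose well whose peak fluorescence ratio is a statistical outlier from its plate by either plate-standardised score or position-corrected B-score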
CD11b adhes enh: increases human CD11b/CD18 adhesion to fibrinogen; P05107+P11215; K562 CD11b/CD18 adhesion to fibrinogen, ATPlite luminescence; activation, % at 10 µM; 93,000 tested, 0.07% active; AID 1499;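 active means 10 µM primary screen giving 50% or more activity, confirmed by 40% or more on retest at that dose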
Large screens that a line does not name were inactive. Hits are enriched below; roughly 4.1% of the tested compounds scored in any of these assays.

O=C(c1ccccc1)N1CCN(c2ncnc3sc4c(c23)CCC4)CC1	Mac1 fbg inh 51
O=C(Oc1cccc(Nc2ncnc3ccccc23)c1)c1ccccc1Cl	Cav32 inh -5.4 (no result: MRP reversal)
COc1ccccc1-c1nc(C#N)c(N2CCc3ccccc3C2)o1	MRP1 act 5.3
Cc1cccc2cc(=O)[nH]c(C)c12	none (no result: Mac1 fbg inh, CD11b adhes enh)
CCn1c(CSc2nc3ccccc3s2)nc2ccccc21	Cav32 inh -5.7
Cc1ccc(N2CC(C(=O)Nc3cc(C)ccc3F)CC2=O)cc1 (stereo unspecified)	none
COC(=O)C(NC(=O)c1ccccc1Cl)(Nc1ncc(S(=O)(=O)c2ccc([N+](=O)[O-])cc2)s1)C(F)(F)F (stereo unspecified)	Cav32 inh -8.55 (no result: MRP reversal)
Cc1nc2ccccc2c(=O)n1/N=C/c1ccc(N(C)C)cc1	none
Nc1nc(Nc2ccc(Cl)cc2)nc2ccccc12	Mac1 fbg inh 85
CC(C)Oc1cccc(-c2cc(C(=O)N3CCN(S(C)(=O)=O)CC3)c3ccccc3n2)c1	none
O=C(CSc1nc(Cc2ccccc2)nc2ccccc12)Nc1nc2c(s1)CCCC2	Cav32 inh -4.8 (no result: MRP reversal)
CCCCN(Cc1ccccc1)S(=O)(=O)c1cc(Br)cc2c1N(C(C)=O)C(C)C2 (stereo unspecified)	Cav32 inh -3.3
COc1ccc(C(c2nnnn2Cc2ccc(F)cc2)N2CCN(c3ccccc3)CC2)cc1 (stereo unspecified)	Pyk2 oligo antag -3.4, Cav32 inh -5.8
Cc1cccc(NC(=O)CC2SC(=O)N(c3ccccc3)C2=O)c1 (stereo unspecified)	MRP1 act 8.9
COn1c2c(c3c4no[n+]([O-])c4ccc31)CCCC2	none
Cn1c(N2CCN(C(=O)NCc3ccccc3)CC2)nc2ccccc21	none
CC1CC(C)CN(C(=O)CSc2nnc(-c3ccc(F)cc3)o2)C1 (stereo unspecified)	none (no result: Pyk2 oligo antag)
Cc1cc(C)c(S(=O)(=O)c2ccccc2)c(OC(=O)c2c(Cl)cc(Cl)cc2Cl)n1	Cav32 inh -6.48
CCOc1cc(C)c(Cl)cc1S(=O)(=O)n1cnc2ccccc21	Cav32 inh -5.7
COC(=O)CC1SC(=O)NC1=O (stereo unspecified)	MRP1 act 7.2
CCCCn1c(SCC(=O)NCc2ccco2)nc2c(sc3ccccc32)c1=O	Mac1 fbg inh 54
Cc1ccc(C(=O)C2C(c3ccc(-c4ccccc4[N+](=O)[O-])o3)NC(=O)NC2(O)C(F)(F)F)cc1 (stereo unspecified)	Cav32 inh -7.1 (no result: Mac1 fbg inh, MRP reversal, MRP1 act, CD11b adhes enh)
COc1ccccc1Oc1nc(-c2ccccc2)cc(C)c1S(C)(=O)=O	Pyk2 oligo antag -3.5
CCOC(=O)N1CCN(C(=O)c2ccc(C#CC3(O)CCCCC3)cc2)CC1	none
O=C(COc1ccc(S(=O)(=O)N2CCCCC2)cc1)NC1CCCCC1	none
Cc1ccc(C)c(NC(=O)c2nc(-c3ccccc3)n(-c3ccccc3)n2)c1	Cav32 inh -5.8 (no result: MRP reversal)
Cc1nc2ccccc2c(=O)n1/N=C/c1c(O)ccc2oc3c(c12)CCCC3	MRP1 act 5.9 (no result: Cav32 inh)
Cc1ccc(N(CC(=O)Nc2ccc(S(=O)(=O)N3CCOCC3)cc2)S(C)(=O)=O)cc1C	none
N#Cc1c(-c2ccccc2)c(-c2ccccc2)n(Cc2ccco2)c1NC(=O)c1cccs1	Cav32 inh -8.9 (no result: MRP reversal)
CCOC(=O)c1ccccc1NC(=S)N1CCC(N2CCCCC2)CC1	none (no result: Mac1 fbg inh, MRP reversal, Pyk2 oligo antag, Cav32 inh, CD11b adhes enh)
CCOC(=O)CN(C(=O)CSc1nnc2c(n1)[nH]c1ccc(F)cc12)c1ccccc1	Cav32 inh -4.3 (no result: Mac1 fbg inh, CD11b adhes enh)
COc1ccc(N2CCN(C(c3ccccc3OC)c3nnnn3C3CCCC3)CC2)cc1 (stereo unspecified)	Cav32 inh -5.93
Cc1ccc(OCCSCc2nc3ccccc3[nH]2)cc1	Cav32 inh -5.5 (no result: Mac1 fbg inh, MRP reversal, CD11b adhes enh)
CCCCOC(=O)n1c(=O)oc2cc(S(=O)(=O)N3CCCCC3)ccc21	Pyk2 oligo antag -3.1, Cav32 inh -4.8 (no result: MRP reversal)
c1csc(CSc2nc3ccccc3s2)c1	none
CCSc1ccccc1C(=O)N1CCN(c2ccccc2F)CC1	none
O=C(c1cc(-c2cccs2)nc2ccccc12)N1CCN(S(=O)(=O)c2ccccc2)CC1	Cav32 inh -4.3
CC(=O)SCC(Cc1ccccc1)C(=O)NCC(=O)OCc1ccccc1 (stereo unspecified)	Cav32 inh -5.2 (no result: Mac1 fbg inh, MRP reversal, Pyk2 oligo antag, MRP1 act, CD11b adhes enh)
O=C(c1ccccc1)N1CCN(c2ccccc2F)CC1	none
COc1ccc(OC)c(CC(NC(C)=O)C(=O)NC2CCN(c3c(Cc4ccccc4)c(C)nc4ncnn34)CC2)c1 (stereo unspecified)	none (no result: Mac1 fbg inh, MRP reversal, Pyk2 oligo antag, Cav32 inh, CD11b adhes enh)
Cc1ccc(NC(=O)c2ccc(Nc3ccccc3F)nc2)cc1	none (no result: Mac1 fbg inh, MRP reversal, Pyk2 oligo antag, Cav32 inh, CD11b adhes enh)
O=C(NCc1ccccc1)N1CCN(c2ccc(Cl)c(Cl)c2)CC1	Cav32 inh -5.2
Cc1cccc(N(CC(=O)N/N=C/c2cc([N+](=O)[O-])ccc2Cl)S(C)(=O)=O)c1C	Cav32 inh -5.5 (no result: Mac1 fbg inh, MRP reversal, CD11b adhes enh)
CC(C)(C)c1ccc(-c2nnc(SCCN3C(=O)c4ccccc4C3=O)o2)cc1	none
N#Cc1cccc(NC(=O)CSc2ccc3c4c(cccc24)C(=O)c2ccccc2-3)c1	Cav32 inh -5.64 (no result: MRP reversal)
CCOc1ccc(NC(=O)c2cc3c(=O)n(C)c4ccccc4c3n2C)cc1	none (no result: Pyk2 oligo antag)
CC1(C)CC(=O)c2cc(C(=O)Nn3cnnc3)c(=O)n(-c3ccccc3)c2C1	none (no result: MRP reversal)
O=C(Nc1cccc2ccccc12)N1CC=CCC1	none
CCOC(=O)/C=C1\SCC(=O)N1CC(=O)Nc1ccc(C(C)C)cc1	Cav32 inh -3.82
COc1cccc(-c2cnc(NCc3cc(Cl)ccc3O)n2C)c1	Cav32 inh -4.3
COc1[nH]c(/N=C/c2ccccc2)c(C#N)c1C#N	Cav32 inh -5.9
CC(C)c1ccc(S(=O)(=O)N2CCN(CC(=O)Nc3ccc4c(c3)OCO4)CC2)cc1	Cav32 inh -6.9
N#C/C(=C\c1ccc(N2CCCC2)c([N+](=O)[O-])c1)c1nc2ccccc2[nH]1	CD11b adhes enh 113 (no result: MRP reversal)
Cc1nc(C)c(C(=O)NNS(=O)(=O)c2ccccc2)s1	MRP1 act 5.2 (no result: Mac1 fbg inh, MRP reversal, Pyk2 oligo antag, Cav32 inh, CD11b adhes enh)
COc1ccc(OC)c(-c2cc(C(=O)Nc3c(C)nn(Cc4ccccc4)c3C)no2)c1	none
CCOC(=O)C1=C(SCC(=O)Nc2ccccc2)NC(=O)C(C#N)C12CCCCC2 (stereo unspecified)	Cav32 inh -4.13
Cc1ccc(CC2SC(=Nc3ccccc3)N(c3ccccc3)C2=O)cc1 (stereo unspecified)	MRP1 act 5.7 (no result: Mac1 fbg inh, MRP reversal, Pyk2 oligo antag, Cav32 inh, CD11b adhes enh)
CCCCN(CCCC)c1nc2ccccc2nc1NS(=O)(=O)c1ccc(NC(C)=O)cc1	none
Cc1ccc(C)c(NS(=O)(=O)c2cc(C(=O)Nc3ccccc3-c3ccccc3)ccc2C)c1	none (no result: Mac1 fbg inh, MRP reversal, CD11b adhes enh)
COc1ccc(OC)c(C(c2nnnn2C2CCCC2)N2CCN(c3ccccc3F)CC2)c1 (stereo unspecified)	Pyk2 oligo antag -3.82, Cav32 inh -6.07
O=C(CC1SC(=O)N(c2ccccc2)C1=O)Nc1ccccc1 (stereo unspecified)	MRP1 act 6.8
CCOc1ccc(C(=O)NCc2ccccc2)cc1Br	none (no result: Mac1 fbg inh, MRP reversal, Pyk2 oligo antag, Cav32 inh, CD11b adhes enh)
N#CCSc1nc2sc3c(c2c(=O)n1C1CCCCC1)CCCC3	none (no result: MRP reversal)
